PubChem BioAssay (NCI)
The panel holds about 83,000 compounds, 20% with a hit somewhere; the sample as a whole holds those more often.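 Activity criterion: percent growth below 10, measured after cells in 96-well plates were exposed to a single compound concentration for 48 hours.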 Active and inactive are the calls of the source.

The compounds below were run on NCI-H23 lung (assay: NCI-60 one-dose screen, 48 h (100 = growth as untreated, 0 = no growth, -100 = all killed)). Settings: 10 µM unless noted.

Row | SMILES | growth
1 | S=C(Sc1ccc(Cl)cc1)Sc1ccc(Cl)cc1 | 21.8% (inactive)
2 | O=C(O)c1ccc([N+](=O)[O-])cc1S(=O)(=O)O | 104% (inactive)
3 | O=C(O)CC1=CCCCC1 | 98.9% (inactive)
4 | O=C1C=C[C@H](O)[C@@]2(CO)O[C@@H]12 | 93.1% (inactive)
5 | NC(=O)NCCO | 98.9% (inactive)
6 | O=C(O)C1CCCN1C(=O)OCc1ccccc1 (centres undefined) | 104% (inactive)
7 | C=CC(C)(C)n1cc(C2=C(O)C(=O)C(c3cn(C(C)(C)C=C)c4ccccc34)=C(O)C2=O)c2ccccc21 | 80.7% (inactive)
8 | COC(=O)c1cccc([N+](=O)[O-])c1 | 96.3% (inactive)
9 | CCOC(=O)C(=O)CC(=O)c1ccccc1 | 95.4% (inactive)
10 | O=Cc1ccc(F)cc1 | 105% (inactive)
11 | CC1CC2C3CCC4=CC(=O)CCC4(C)C3CCC2(C)C1(O)C(=O)CO (centres undefined) | 115% (inactive)
12 | CC(CC(CCC(=O)O)(c1ccccc1)c1ccccc1)N(C)C (centres undefined) | 98.8% (inactive)
13 | Cc1ccc(S(=O)(=O)Oc2ccc3sc4c(CO)ccc(NCCN(C)C)c4c(=O)c3c2)cc1 | -79.5% [100 µM] (active)
14 | O=C(OCC1CCCO1)c1ccc([N+](=O)[O-])cc1 (centres undefined) | 105% (inactive)
15 | Nc1c(Br)cc(O)c2c1C(=O)c1ccccc1C2=O | 32.8% (inactive)
16 | COc1ccc(Br)c2c1C(=O)CC2 | 109% (inactive)
17 | CC(=O)N(C(C)=O)c1ccc(C)cc1 | 98.1% (inactive)
18 | CC1(C)C2CCC1(C)C1(C2)OCCS1 (centres undefined) | 95.6% (inactive)
19 | O=c1n(CC2CO2)c(=O)n(CC2CO2)n1CC1CO1 (centres undefined) | 55.2% (inactive)

Row | SMILES | growth
20 | S=C=Nc1ccc2ccccc2c1 | 96.9% (inactive)
21 | O=C(O)c1c[nH]c2ccccc2c1=O | 96.5% (inactive)
22 | Cc1[nH]n(-c2ccccc2)c(=O)c1C=NC(=S)C(N)=S | 98.1% (inactive)
23 | CC(=O)N(C)N=Nc1ccc(C)cc1 | 95% (inactive)
24 | COc1ccc2c(Cl)cc(NC(=O)Nc3c(C)cccc3C)nc2c1 | 96.9% (inactive)
25 | O=C(c1ccc(Cl)cc1)N1CCCCC1 | 95.6% (inactive)
26 | CC(=O)NC(O)C(Cl)Cl (centres undefined) | 91.8% (inactive)
27 | CCC(/C=C\C(C)=O)CC | 101% (inactive)
28 | CCOC(=O)C(COS(C)(=O)=O)(COS(C)(=O)=O)C(=O)OCC | 99.5% (inactive)
29 | CC(=O)NNC(=S)N/C=C/c1c(C)ccc([N+](=O)[O-])c1[N+](=O)[O-] | 94.8% (inactive)
30 | CC(=O)N(CCCCCCN(C(C)=O)C(C)=O)C(C)=O | 108% [100 µM] (inactive)
31 | CC(=O)NCNC(C)=O | 113% (inactive)
32 | NNc1ncccn1 | 98.4% (inactive)
33 | CC12CCC3c4ccc(O)cc4CCC3C1CCC2=O (centres undefined) | 104% (inactive)
34 | Nc1cc2ccccc2c(O)c1O | 54% (inactive)
35 | S=c1nc(-c2ccccn2)c(-c2ccccn2)n[nH]1 | 100% (inactive)
36 | CC(C)Sc1ncnc2nc[nH]c12 | 114% (inactive)
37 | Clc1cccc(Cl)c1C1CSc2ccccc2N=C1c1ccccc1 (centres undefined) | 75.6% (inactive)

What follows are compounds tested on NCI-H226 lung in the same assay as above. Settings: 10 µM unless noted.

Row | SMILES | growth
38 | S=C(Sc1ccc(Cl)cc1)Sc1ccc(Cl)cc1 | -52.5% (active)
39 | O=C(O)c1ccc([N+](=O)[O-])cc1S(=O)(=O)O | 104% (inactive)
40 | O=C(O)CC1=CCCCC1 | 103% (inactive)
41 | O=C1C=C[C@H](O)[C@@]2(CO)O[C@@H]12 | 71.3% (inactive)
42 | NC(=O)NCCO | 95% (inactive)
43 | O=C(O)C1CCCN1C(=O)OCc1ccccc1 (centres undefined) | 108% (inactive)
44 | C=CC(C)(C)n1cc(C2=C(O)C(=O)C(c3cn(C(C)(C)C=C)c4ccccc34)=C(O)C2=O)c2ccccc21 | 89.9% (inactive)
45 | COC(=O)c1cccc([N+](=O)[O-])c1 | 103% (inactive)
46 | CCOC(=O)C(=O)CC(=O)c1ccccc1 | 86.6% (inactive)
47 | O=Cc1ccc(F)cc1 | 94.7% (inactive)
48 | CC1CC2C3CCC4=CC(=O)CCC4(C)C3CCC2(C)C1(O)C(=O)CO (centres undefined) | 103% (inactive)
49 | CC(CC(CCC(=O)O)(c1ccccc1)c1ccccc1)N(C)C (centres undefined) | 95.3% (inactive)
50 | Cc1ccc(S(=O)(=O)Oc2ccc3sc4c(CO)ccc(NCCN(C)C)c4c(=O)c3c2)cc1 | -42.2% [100 µM] (active)
51 | O=C(OCC1CCCO1)c1ccc([N+](=O)[O-])cc1 (centres undefined) | 92.5% (inactive)
52 | Nc1c(Br)cc(O)c2c1C(=O)c1ccccc1C2=O | 108% (inactive)
53 | COc1ccc(Br)c2c1C(=O)CC2 | 100% (inactive)
54 | CC(=O)N(C(C)=O)c1ccc(C)cc1 | 96.2% (inactive)
55 | CC1(C)C2CCC1(C)C1(C2)OCCS1 (centres undefined) | 92.7% (inactive)
56 | O=c1n(CC2CO2)c(=O)n(CC2CO2)n1CC1CO1 (centres undefined) | 85.9% (inactive)

Row | SMILES | growth
57 | S=C=Nc1ccc2ccccc2c1 | 101% (inactive)
58 | O=C(O)c1c[nH]c2ccccc2c1=O | 105% (inactive)
59 | Cc1[nH]n(-c2ccccc2)c(=O)c1C=NC(=S)C(N)=S | 99.7% (inactive)
60 | CC(=O)N(C)N=Nc1ccc(C)cc1 | 97.7% (inactive)
61 | COc1ccc2c(Cl)cc(NC(=O)Nc3c(C)cccc3C)nc2c1 | 4.58% (active)
62 | O=C(c1ccc(Cl)cc1)N1CCCCC1 | 95.4% (inactive)
63 | CC(=O)NC(O)C(Cl)Cl (centres undefined) | 102% (inactive)
64 | CCC(/C=C\C(C)=O)CC | 107% (inactive)
65 | CCOC(=O)C(COS(C)(=O)=O)(COS(C)(=O)=O)C(=O)OCC | 105% (inactive)
66 | CC(=O)NNC(=S)N/C=C/c1c(C)ccc([N+](=O)[O-])c1[N+](=O)[O-] | 110% (inactive)
67 | CC(=O)N(CCCCCCN(C(C)=O)C(C)=O)C(C)=O | 101% [100 µM] (inactive)
68 | CC(=O)NCNC(C)=O | 99.8% (inactive)
69 | NNc1ncccn1 | 109% (inactive)
70 | CC12CCC3c4ccc(O)cc4CCC3C1CCC2=O (centres undefined) | 97% (inactive)
71 | Nc1cc2ccccc2c(O)c1O | 81.2% (inactive)
72 | S=c1nc(-c2ccccn2)c(-c2ccccn2)n[nH]1 | 101% (inactive)
73 | CC(C)Sc1ncnc2nc[nH]c12 | 102% (inactive)
74 | Clc1cccc(Cl)c1C1CSc2ccccc2N=C1c1ccccc1 (centres undefined) | 82.7% (inactive)
